For experiment [1], the target named is Cytochrome P450 3A4 (Homo sapiens) (UniProt P08684). Nature of the experiment: qHTS Assay for Inhibitors and Substrates of Cytochrome P450 3A4 (AID 884). Note: % is set by controls: 0 for no effect and ±100 for the full control effect; nearly all actives have a fitted effect of over 50% in size. In a few lines:
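20 nM human CYP3A4 with 25 uM Luciferin-PPXE (at KM) in 200 mM KPO4, preincubated 10 min with compound; NADPH regeneration started a 60 min RT reaction. Luciferin detected by luminescence, normalized to 57 uM ketoconazole as full inhibition.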
(In general: Quantitative high-throughput screening tests each substance at several concentrations.)

A short description of experiment [2]: Confirmation and Secondary Assay for Modulators of Hemoglobin Beta Chain Splicing at IVS2 654 locus (AID 910).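 Note: HeLa cells stably carrying EGFP split by mutant beta-globin IVS2-654 intron; % of control where 0% means no effect.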 In a few lines: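 HeLa cells stably expressing EGFP interrupted by β-globin IVS2-654 intron, seeded overnight in Opti-MEM/2% FCS, then treated 2 days at 37 °C. Restored splicing read as total peak GFP intensity per well by laser scanning cytometry (488 nm excitation, 500–520 nm emission); 500 nM antisense PNA as control.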

A short description of experiment [3]: Confirmation and Secondary Assay for Modulators of Hemoglobin Beta Chain Splicing at IVS2 705 locus (AID 930).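 Note: HeLa cells stably expressing the EGFP-705 splicing reporter; GFP fluorescence per well restored by corrected splicing of the IVS2-705 intron in EGFP; % of control where 0% means no effect.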 In a few lines:
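Read-out: total peak GFP fluorescence per well (488 nm excitation, 500-520 nm emission) by laser-scanning cytometry. Cells: HeLa EGFP-705 splicing reporter, 2 days compound exposure in Optimem/2% FCS.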

Experiment [4] can be described thus: qHTS Assay for Lipid Storage Modulators (AID 1519; calls by dose curve; for activity change, negative = inhibition: % is set by controls: 0 for no effect and ±100 for the full control effect). The following applies: Drosophila S3 cells, BODIPY lipid droplet/cell ratio, laser cytometry, cells loaded with oleic acid. In a few lines:
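Cells seeded at 5,000 per well were treated with compounds over a concentration series and loaded with oleic acid (400 uM, as added). Lipid droplet fluorescence (488 nm excitation, 500-530 nm channel) was read by laser-scanning cytometry and normalized to 20 uM Triacsin C.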

Experiment [5] deals with Ubiquitin carboxyl-terminal hydrolase 1 (Homo sapiens) (UniProt O94782). Put plainly: Inhibitors of USP1/UAF1: Pilot qHTS (AID 504865).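 Note: rhodamine fluorescence freed from ubiquitin-rhodamine substrate followed over time; top concentration of the series differs between compounds; % is set by controls: 0 for no effect and ±100 for the full control effect; nearly all actives have a fitted effect of over 35% in size.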 In a few lines: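 USP1/UAF1 complex at 1 nM preincubated 15 min at room temperature with compound, then Ub-Rho substrate added at 150 nM final. Fluorescence (480/540 nm) read kinetically in 50 mM HEPES pH 7.8, 0.5 mM EDTA, 1 mM TCEP, 0.1 mg/ml BSA, 0.01% Tween-20.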

Experiment [6] has as its target DNA dC->dU-editing enzyme APOBEC-3G (Homo sapiens) (UniProt Q9HC16). Nature of the experiment: qHTS for inhibitors of Vif-A3G interactions: Validation (AID 588379). Note: 0% is about no effect. In a few lines: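 HeLa cells stably expressing Vif and A3G-eYFP, 700 cells/well, incubated overnight at 37 deg C, then exposed to compound overnight at 37 deg C. Inhibition of Vif-mediated degradation read as increased yellow fluorescence (Ex 488/Em 500-530) by laser-scanning cytometry.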

Structures are written as SMILES. Values joined by “and” are separate entries in the source; they are usually repeats but may differ in a detail not shown here. Identical values can stand only once. Records with an inconclusive call do not appear. Active and inactive are the calls of the source. Unless noted, calls come from the whole dose curve; as a rule, active = well fitted curve in the direction sought with a large enough effect; inconclusive = small, poorly fitted or top-dose-only effect, or another doubt; inactive = no such curve, though single readings can be large; an effect the other way counts as inactive or inconclusive.

Chain of Cytochrome P450 3A4 (Homo sapiens) (P08684 whole entry, looked up): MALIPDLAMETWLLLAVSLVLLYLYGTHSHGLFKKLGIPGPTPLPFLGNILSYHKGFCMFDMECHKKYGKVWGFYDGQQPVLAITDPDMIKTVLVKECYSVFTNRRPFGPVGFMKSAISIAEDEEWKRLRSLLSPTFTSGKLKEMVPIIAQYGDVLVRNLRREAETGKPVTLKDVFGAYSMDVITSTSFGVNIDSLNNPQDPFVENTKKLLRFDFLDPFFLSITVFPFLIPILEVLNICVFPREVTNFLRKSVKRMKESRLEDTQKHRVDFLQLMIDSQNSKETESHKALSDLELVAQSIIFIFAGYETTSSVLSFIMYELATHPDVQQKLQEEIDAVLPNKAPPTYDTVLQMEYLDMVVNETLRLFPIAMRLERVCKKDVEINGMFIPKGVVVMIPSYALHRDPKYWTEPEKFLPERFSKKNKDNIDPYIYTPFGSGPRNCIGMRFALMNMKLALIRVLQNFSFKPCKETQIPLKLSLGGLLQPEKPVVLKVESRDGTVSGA
Chain of Ubiquitin carboxyl-terminal hydrolase 1 (Homo sapiens) (O94782 whole entry, looked up): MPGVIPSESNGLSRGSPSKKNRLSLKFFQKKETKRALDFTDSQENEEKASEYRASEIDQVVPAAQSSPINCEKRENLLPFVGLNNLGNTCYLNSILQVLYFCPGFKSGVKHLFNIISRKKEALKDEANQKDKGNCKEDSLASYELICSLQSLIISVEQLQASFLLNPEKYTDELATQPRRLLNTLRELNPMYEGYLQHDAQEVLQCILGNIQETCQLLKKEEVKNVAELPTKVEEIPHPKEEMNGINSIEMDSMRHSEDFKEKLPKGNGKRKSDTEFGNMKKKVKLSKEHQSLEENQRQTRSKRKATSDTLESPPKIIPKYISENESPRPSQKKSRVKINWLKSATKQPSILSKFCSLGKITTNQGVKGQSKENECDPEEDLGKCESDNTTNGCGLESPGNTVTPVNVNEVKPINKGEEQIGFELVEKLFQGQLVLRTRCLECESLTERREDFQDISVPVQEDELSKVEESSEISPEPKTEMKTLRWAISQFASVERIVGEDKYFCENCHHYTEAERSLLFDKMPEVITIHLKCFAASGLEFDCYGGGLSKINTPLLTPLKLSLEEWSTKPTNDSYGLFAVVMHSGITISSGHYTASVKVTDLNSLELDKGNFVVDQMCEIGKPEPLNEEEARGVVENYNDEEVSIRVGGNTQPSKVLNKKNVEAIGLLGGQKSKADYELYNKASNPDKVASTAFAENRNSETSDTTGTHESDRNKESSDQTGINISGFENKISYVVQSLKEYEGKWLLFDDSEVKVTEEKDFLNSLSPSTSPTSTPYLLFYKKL
Chain of DNA dC->dU-editing enzyme APOBEC-3G (Homo sapiens) (Q9HC16 whole entry, looked up): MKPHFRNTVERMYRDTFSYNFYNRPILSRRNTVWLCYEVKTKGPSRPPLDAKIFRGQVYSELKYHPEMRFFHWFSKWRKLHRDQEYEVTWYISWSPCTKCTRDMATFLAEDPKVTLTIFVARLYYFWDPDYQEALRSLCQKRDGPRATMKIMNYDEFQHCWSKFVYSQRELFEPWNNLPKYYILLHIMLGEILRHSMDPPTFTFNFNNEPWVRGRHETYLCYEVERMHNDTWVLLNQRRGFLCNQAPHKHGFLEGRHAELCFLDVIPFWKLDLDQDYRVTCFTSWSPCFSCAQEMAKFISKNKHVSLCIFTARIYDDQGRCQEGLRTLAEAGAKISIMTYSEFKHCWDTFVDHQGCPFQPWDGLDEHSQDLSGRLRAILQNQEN

`CC(=O)Oc1c(C)c(C)c2c(c1C)CCC(C)(CCCC(C)CCCC(C)CCCC(C)C)O2` (stereo not drawn): the Potency result in experiment [1], in experiment [2] and in experiment [5] was “inactive” each time. In addition, the outcome in experiment [3] and in experiment [6] was inactive. For the same compound, the activity change, negative = inhibition in experiment [4] (at 57.5 µM (top of the series)) was 7.46% (inactive) and -0.674% (inactive). Moreover, the max response in experiment [4] (measured here: cell count channel max response) was 1.52% and -6.76%; in experiment [4] (measured here: lipid channel max response), 12.6% and -6.49%.
